Values joined by “and” are separate entries in the source; they are usually repeats but may differ in a detail not shown here. Equal entries are not always repeated. Records with an inconclusive call do not appear. Active and inactive are the calls of the source. Rule for the calls, unless noted: active = hit-call score of the fitted dose curve at least 0.9, where 1 is the maximum; inactive = score below 0.9.
What was measured:
[1] = CCTE_Shafer_MEA_acute_burst_percentage_mean: CCTE's Neural Acute Assay for Percentage of Spikes in a Burst, Shafer Lab (AID 2284017);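 for AC50: curve fitted for loss of signal so potency reflects decreased burst percentage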
Method in brief: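 Primary rat cortical neurons on 48-well MEA plates, treated on DIV 13 or 15 at 0.03-40 uM. Spikes detected at 8x rms noise at 37C; percent change from 40-min baseline to 40-min post-dose recording, fitted versus DMSO.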

[2] = CCTE_Shafer_MEA_acute_burst_percentage_std: CCTE's Neural Acute Assay for Standard Deviation of Burst Percentage, Shafer Lab (AID 2284018);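 note: fitted in the negative direction so actives lower burst percentage SD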
Method in brief: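 Value is percent change from baseline in the across-electrode SD of spikes-in-bursts percentage, wells with >/= 10 active electrodes. Acute 40-min exposure to 0.03-40 uM on DIV 13 or 15 rat cortical cultures, recorded at 37 C after 40-min baseline.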

[3] = CCTE_Shafer_MEA_acute_per_network_burst_spike_number_mean: CCTE's Neural Acute Assay for Average Number of Spikes in a Network Burst, Shafer Lab (AID 2284019);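 for AC50: curve fitted for loss of signal so actives reduce spikes per network burst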
Method in brief: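 Percent change from baseline in mean spikes per network burst, spikes detected at 8x rms noise. Each compound at 0.03-40 uM in at least three wells of rat cortical cultures, recorded 40 min before and 40 min during exposure.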

[4] = CCTE_Shafer_MEA_acute_per_network_burst_spike_number_std: CCTE's Neural Acute Assay for Standard Deviation of Number of Spikes in a Network Burst, Shafer Lab (AID 2284020);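 note: fitted for decrease in spike-number SD versus DMSO so actives lower it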
Method in brief: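 Endpoint: percent change from 40 min baseline in standard deviation of spikes per network burst, after 40 min compound exposure (0.03-40 uM, 37 C). Cortical rat neurons on MEA at DIV 13 or 15; spikes detected at 8x rms noise, 300-5000 Hz band-pass.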

[5] = CCTE_Shafer_MEA_acute_per_network_burst_electrodes_number_mean: CCTE's Neural Acute Assay for Mean Number of Electrodes in a Network Burst, Shafer Lab (AID 2284021);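 note: curves fitted for decreases only so hits reduce electrodes per burst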
Method in brief: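 Readout: % change in mean electrodes active per network burst, post- vs pre-treatment, each well. Spikes detected at 8x rms noise after 300-5000 Hz band-pass; rat cortical cultures, DIV 13/15, compounds 0.03-40 uM, DMSO baseline.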

[6] = CCTE_Shafer_MEA_acute_network_burst_percentage: CCTE's Neural Acute Assay for Percentage of Network Bursts, Shafer Lab (AID 2284022);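 note: curves fitted for loss so actives lower network burst percentage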
Method in brief: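 Rat cortical cultures, DIV 13/15; 20 min equilibration, 40 min baseline, compound 0.03-40 uM, 40 min recording, 37 C. Spikes: 300-5000 Hz band-pass, threshold 8x rms noise. Readout: % change in network-burst spike fraction; loss direction vs DMSO.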

[7] = target: Estrogen receptor (Homo sapiens) (UniProt P03372); assay: CCTE_Deisenroth_AIME_96WELL_LUC_Active: CCTE's 96-well Estrogen Receptor Transactivation Assay with AIME metabolic competence (ERTA luciferase; metabolism positive), Deisenroth Lab (AID 2284023; active = hit-call score of the fitted dose curve at least 0.9, where 1 is the maximum)
Method in brief: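 Metabolism-positive mode: induced rat hepatic S9 in alginate microspheres conditions test solutions (0.002 - 200 uM, 10 points) for 2 hours. VM7Luc4E2 ER luciferase reporter cells then exposed 24 h; positive-direction fit against 17beta-estradiol, n=4 typical.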

[8] = CCTE_Shafer_MEA_acute_cross_correlation_area: CCTE's Neural Acute Assay for Area of Cross Correlation, Shafer Lab (AID 2284024);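 note: area under pooled inter-electrode spike cross-correlation near zero lag as percent change from own baseline; curves fitted for loss of cross-correlation area so actives lower synchrony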
Method in brief: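 Rat cortical cultures, DIV 13/15, MEA; spikes detected at 8x rms noise (300-5000 Hz band-pass). Compound 0.03-40 uM, ≥3 wells each. Readout: % change in pooled inter-electrode cross-correlation area vs own baseline; DMSO negative control.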

[9] = target: Estrogen receptor (Homo sapiens) (UniProt P03372); assay: CCTE_Deisenroth_AIME_96WELL_LUC_Inactive: CCTE's 96-well Estrogen Receptor Transactivation Assay without AIME metabolic competence (ERTA luciferase; metabolism negative), Deisenroth Lab (AID 2284025; active = hit-call score of the fitted dose curve at least 0.9, where 1 is the maximum)
Method in brief: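 Metabolism-negative arm: chemicals (0.002–200 uM, 10 points) incubated 2 h with alginate-water microspheres, then medium moved onto VM7Luc4E2 cells for 24 h luciferase read-out. Positive direction vs 17beta-estradiol; n≥4 experiments.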

[10] = CCTE_Shafer_MEA_acute_cross_correlation_HWHM: CCTE's Neural Acute Assay for Cross Correlation at Half Width at Half Maximum, Shafer Lab (AID 2284026);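 note: percent change per well from pre-dose baseline in spike cross-correlogram half width; hits are a decrease in cross-correlogram half width relative to DMSO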
Method in brief: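 Read-out: half width at half maximum of action-potential cross-correlogram, percent change versus pre-treatment baseline, fitted in loss direction against DMSO. Rat cortical cultures, DIV 13 or 15, dosed 0.03-40 uM, 40-min recordings at 37 C.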

[11] = CCTE_Shafer_MEA_acute_synchrony_index: CCTE's Neural Acute Assay for Synchrony, Shafer Lab (AID 2284027);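 note: network synchrony index of spontaneous spiking in primary rat cortical neurons on MEAs; fitted for loss of signal so actives lower synchrony relative to DMSO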
Method in brief: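 Acute exposure of rat primary cortical neurons (DIV 13 or 15) at 0.03-40 uM. Synchrony index, 40 min before vs after, as % change relative to DMSO control.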

[12] = CCTE_Shafer_MEA_dev_firing_rate_mean: CCTE's Neural Network Formation Assay for Mean Firing Rate, Shafer Lab (AID 2284031);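 for AC50: curve fitted for loss of firing so AC50 reflects decreased mean firing rate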
Method in brief: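 Extracellular spike frequency, AUC over DIV 5–12 recordings, in rat cortical neuron MEA cultures dosed from plating; loss direction vs DMSO.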

[13] = CCTE_Shafer_MEA_dev_per_burst_spike_percent: CCTE's Neural Network Formation Assay for Percent of Spikes in a Burst, Shafer Lab (AID 2284032);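 for AC50: fitted as a decrease in burst spike percentage below DMSO baseline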
Method in brief: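 Value is trapezoidal AUC over recordings on days 5, 7, 9 and 12 of the well-mean fraction of spikes falling in single-electrode bursts; rat cortical cultures exposed continuously from plating, treatment renewed DIV 5 and 9, fitted downward against DMSO.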

[14] = CCTE_Shafer_MEA_dev_active_electrodes_number: CCTE's Neural Network Formation Assay for Number of Active Electrodes, Shafer Lab (AID 2284040; active = hit-call score of the fitted dose curve at least 0.9, where 1 is the maximum;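 for AC50: potency for loss of active electrodes versus DMSO so lower counts are hits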)
Method in brief: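 Developing rat cortical networks on MEAs, exposed DIV 0–12. Value is the AUC of active-electrode counts (≥5 spikes/min) from days 5, 7, 9, 12, relative to DMSO.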

[15] = CCTE_Deisenroth_AIME_384WELL_CTox_Active: Cytotoxicity Assessment (CTOX) in CCTE's 384-well Estrogen Receptor Transactivation Assay with AIME metabolic competence (metabolism positive), Deisenroth Lab (AID 2284037; active = hit-call score of the fitted dose curve at least 0.9, where 1 is the maximum;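 note: chemicals first conditioned 2 h by alginate-bound induced rat liver S9 before cells; activity means signal loss indicating cell death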)
Method in brief: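 Cytotoxicity in VM7Luc4E2 breast cells, 24 hour, measured as protease-substrate fluorescence loss, after 2-hour metabolic conditioning with induced rat hepatic S9 in alginate microspheres. Concentrations 0.002 - 200 uM, 10 points, bidirectional fitting.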

[16] = target: Estrogen receptor (Homo sapiens) (UniProt P03372); assay: CCTE_Deisenroth_AIME_384WELL_LUC_Inactive: CCTE's 384-well Estrogen Receptor Transactivation Assay without AIME metabolic competence (ERTA luciferase; metabolism negative), Deisenroth Lab (AID 2284038; active = hit-call score of the fitted dose curve at least 0.9, where 1 is the maximum;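 note: VM7Luc4E2 breast cells given medium preincubated 2 h with S9-free microspheres; hits raise estrogen receptor luciferase signal so potencies reflect agonists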)
Method in brief: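 Metabolism-negative mode: AIME lids stamped in alginate-water, no hepatic S9. 2 h chemical incubation → medium onto VM7Luc4E2 ERTA, 24 h. Readout luciferase luminescence; gain-of-signal fit vs 17beta-estradiol. Conc. 0.002 - 200 uM.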

[17] = CCTE_Deisenroth_AIME_384WELL_CTox_Inactive: Cytotoxicity Assessment (CTOX) in CCTE's 384-well Estrogen Receptor Transactivation Assay without AIME metabolic competence (metabolism negative), Deisenroth Lab (AID 2284039; active = hit-call score of the fitted dose curve at least 0.9, where 1 is the maximum;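 note: cell viability via live-cell protease substrate cleaved to fluorescent probe; cells exposed 24 h to medium preincubated 2 h with alginate-water beads without S9; loss of fluorescence signal means loss of viability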)
Method in brief: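 VM7Luc4E2 cells, metabolism-negative arm: test chemicals (0.002–200 uM, 10 points) pre-incubated 2 h with alginate-water microspheres, then medium transferred to cells for 24 h. Viability read as protease-substrate cleavage to fluorescent probe; loss-of-signal, bidirectional fitting.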

[18] = target: Estrogen receptor (Homo sapiens) (UniProt P03372); assay: CCTE_Deisenroth_AIME_384WELL_LUC_Shift: CCTE's 384-well Estrogen Receptor Transactivation Assay with AIME metabolic competence data shift (ERTA luciferase; difference in metabolism positive and negative), Deisenroth Lab (AID 2284041);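 note: shift is response with S9 minus without S9 so positive means metabolism raised ER signal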
Method in brief: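 Test chemicals (0.002–200 uM, 10-point) were pre-incubated 2 h with alginate microspheres containing phenobarbital/beta-naphthoflavone-induced male Sprague Dawley rat liver S9 or water, then medium was transferred to VM7Luc4E2 cells for 24 h luciferase readout; shift = S9-positive minus S9-negative normalized response.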

Measured: AC50

Chain of Estrogen receptor (Homo sapiens) (P03372 whole entry, looked up): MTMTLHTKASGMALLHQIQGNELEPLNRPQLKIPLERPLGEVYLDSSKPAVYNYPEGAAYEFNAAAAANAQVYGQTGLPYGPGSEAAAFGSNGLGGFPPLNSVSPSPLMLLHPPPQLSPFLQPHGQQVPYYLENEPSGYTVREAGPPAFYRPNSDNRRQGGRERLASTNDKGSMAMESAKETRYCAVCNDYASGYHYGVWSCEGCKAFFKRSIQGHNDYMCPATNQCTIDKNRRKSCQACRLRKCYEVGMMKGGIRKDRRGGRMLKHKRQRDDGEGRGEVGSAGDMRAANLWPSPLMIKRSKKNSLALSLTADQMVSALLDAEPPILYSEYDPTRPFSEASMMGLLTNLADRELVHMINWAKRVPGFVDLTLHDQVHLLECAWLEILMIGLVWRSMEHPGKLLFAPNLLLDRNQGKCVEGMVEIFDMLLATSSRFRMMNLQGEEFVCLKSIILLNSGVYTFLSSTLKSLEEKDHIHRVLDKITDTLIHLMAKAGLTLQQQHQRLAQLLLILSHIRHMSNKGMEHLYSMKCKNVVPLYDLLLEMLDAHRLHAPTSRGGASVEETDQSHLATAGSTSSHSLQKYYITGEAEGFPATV

CC1(C)C(C=C(Cl)Cl)C1C(=O)OCc1cccc(Oc2ccccc2)c1 (stereo unspecified)
active: [1] 20 µM | [5] 6 µM | [6] 20 µM | [7] 65.9 µM | [9] 75.6 µM | [11] 34.7 µM | [13] 21.4 µM and 7.56 µM | [14] 24.7 µM and 10.1 µM
inactive: [2] | [3] | [4] | [8] | [10] | [12]

CSC(=O)c1cccc2nnsc12
inactive: [1] | [2] | [3] | [4] | [5] | [6] | [8] | [10] | [11] | [12] | [13] | [15] | [16] | [17] | [18]

C#CCOC(=O)[C@@H](C)Oc1ccc(Oc2ncc(Cl)cc2F)cc1
inactive: [1] | [2] | [3] | [4] | [5] | [6] | [8] | [10] | [11] | [12] | [13] | [16] | [14]
active: [18] 19.1 µM

O=C(c1ccc(O)cc1O)c1ccc(O)cc1O
inactive: [1] | [2] | [3] | [4] | [5] | [6] | [8] | [10] | [11] | [15] | [17] | [18]
active: [16] 6.69 µM

Cc1nn(C)c(Oc2ccccc2)c1C=NOCc1ccc(C(=O)OC(C)(C)C)cc1
inactive: [4] | [5] | [15] | [17] | [18]
active: [1] 3.26 µM | [2] 7.36 µM | [3] 0.39 µM | [6] 1.5 µM | [8] 0.003 µM | [10] 4.36 µM | [11] 3.27 µM | [12] 0.00442 µM | [13] 2.93 nM | [14] 2.64 nM
